A number with no mark means an inactive call. Inconclusive results are not listed. Calls of active or inactive are those of the source. Unless noted, calls come from the whole dose curve; as a rule, active = well fitted curve in the direction sought with a large enough effect; inconclusive = small, poorly fitted or top-dose-only effect, or another doubt; inactive = no such curve, though single readings can be large; an effect the other way counts as inactive or inconclusive. Some results are limits rather than exact numbers.

Assay [1] in a line: AP1 Signaling Pathway (AID 357; active = well fitted curve in either direction with a large enough effect, not every such curve was filed as active;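 note: ME-180 reporter cells stimulated with EGF at its EC50 level; % is set by controls: 0 for no effect and ±100 for the full control effect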). The conditions noted are these: ME-180 AP-1-bla reporter, EGF-induced, beta-lactamase ratio, 5 h; at 7.69 µM (top of the series) unless noted. The method, boiled down: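 First, ME-180 AP-1-bla cells were cultured overnight at 37 °C in low-serum Opti-MEM. Next, titrated compounds with EC50 EGF were incubated 5 hours. Finally, CCF4 was added for 2.5 hours and the 460/530 nm ratio recorded.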

Assay [2] has as its target Cytochrome P450 1A2 (Homo sapiens) (UniProt P05177). Put plainly: p450-cyp1a2 (AID 410; calls by dose curve; note: potency is the fitted concentration of half-maximal effect;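 for activity change, negative = inhibition: -100% = full effect of reference inhibitor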). The method, boiled down: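 Inhibition was calculated relative to 57 uM furafylline (full inhibition). The reaction used human CYP1A2 at 20nM with Luciferin-ME at its Km, 100uM, driven by an NADPH-regenerating system for 60 min at room temperature.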
Assay [3] can be described thus: Stat Signaling Pathway (AID 446; active = well fitted curve in either direction with a large enough effect, not every such curve was filed as active;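 note: ME-180 cervical cancer cells given 40 pM IL-6 alongside compound; SIE-controlled beta-lactamase reporter measured as 460/530 nm FRET emission ratio; % is set by controls: 0 for no effect and ±100 for the full control effect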). The conditions noted are these: ME-180 SIE beta-lactamase reporter, IL-6 stimulated, 5 h; at 7.69 µM (top of the series) unless noted. The method, boiled down: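 ME-180 cells carrying a SIE-driven beta-lactamase reporter are stimulated with 40 pM IL-6 for 5 h at 37C in the presence of compound. The 460/530 nm FRET substrate ratio is read after 2.5 h at RT. Data are normalised to 300 pM IL-6 and to 125 nM JAK inhibitor controls.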

The target of assay [4] is Glucocorticoid receptor (Homo sapiens) (UniProt P04150). Put plainly: GR-GFP Redistribution (AID 450;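 active = compounds whose dose series gives a full or clear partial fitted curve of increased nuclear translocation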; note: potency is the fitted concentration of half-maximal effect). The conditions noted are these: U2OS GR-GFP nuclear translocation, laser cytometry, 2 h.
Chain of Glucocorticoid receptor (Homo sapiens) (P04150 whole entry, looked up): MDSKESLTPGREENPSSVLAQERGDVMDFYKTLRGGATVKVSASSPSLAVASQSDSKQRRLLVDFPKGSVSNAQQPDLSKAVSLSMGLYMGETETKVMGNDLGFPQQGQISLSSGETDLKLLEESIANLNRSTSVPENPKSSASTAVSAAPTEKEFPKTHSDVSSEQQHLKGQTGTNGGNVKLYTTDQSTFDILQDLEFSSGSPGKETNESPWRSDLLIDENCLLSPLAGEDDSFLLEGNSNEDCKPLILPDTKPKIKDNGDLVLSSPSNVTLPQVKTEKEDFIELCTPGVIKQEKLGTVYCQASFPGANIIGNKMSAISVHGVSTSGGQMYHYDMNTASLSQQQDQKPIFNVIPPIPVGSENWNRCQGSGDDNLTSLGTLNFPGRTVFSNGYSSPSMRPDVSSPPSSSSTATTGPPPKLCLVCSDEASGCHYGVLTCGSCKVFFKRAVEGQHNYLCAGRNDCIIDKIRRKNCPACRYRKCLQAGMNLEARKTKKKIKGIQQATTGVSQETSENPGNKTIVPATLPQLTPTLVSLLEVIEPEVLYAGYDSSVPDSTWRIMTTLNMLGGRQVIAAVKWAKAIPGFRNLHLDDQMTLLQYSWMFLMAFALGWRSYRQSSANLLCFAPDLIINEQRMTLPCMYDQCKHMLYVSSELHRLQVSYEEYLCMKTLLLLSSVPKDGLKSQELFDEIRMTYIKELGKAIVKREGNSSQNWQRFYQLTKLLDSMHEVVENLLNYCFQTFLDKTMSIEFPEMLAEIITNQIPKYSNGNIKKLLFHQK
Assay [5] has the same target. Put plainly: GR-EFC Redistribution (AID 451; calls by dose curve; note: potency is the fitted concentration of half-maximal effect). As to conditions: CHO-K1 GR-EFC translocation, beta-gal luminescence, 2 h. In outline:
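CHO-K1 cells stably expressing nuclear-localized β-gal enzyme acceptor and GR fused C-terminally to the enzyme donor fragment; ligand-driven nuclear translocation restores β-gal by complementation. Compounds titrated up to 46 uM final, 2 h at 37 °C; luminescence read.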

Assay [6] has as its target Mitogen-activated protein kinase 10 (Mus musculus) (UniProt Q61831). The assay can be described thus: JNK3 AlphaScreen Assay (AID 530; active = well fitted curve in either direction with a large enough effect, not every such curve was filed as active;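 note: kinase came from lysate of stimulated human HepG2 cells; signal reports phosphorylation of biotinylated GST-cJun 1-79 at Ser73 with 10 µM ATP; % is set by controls: 0 for no effect and ±100 for the full control effect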). The method, boiled down:
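JNK3 came from HepG2 lysates pre-activated with IL-1beta and TNF-alpha and phosphorylated biotinylated GST-cJun (1-79) at 10 uM ATP, pH 7.6, room temperature. Compounds were titrated. AlphaScreen signal used anti-phospho-cJun (Ser73) antibody.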
For orientation: Alpha assays give light when donor and acceptor beads are brought close together.

For assay [7], the target named is 3',5'-cyclic-AMP phosphodiesterase 4B (Homo sapiens) (UniProt Q07343). The assay can be described thus: qHTS Assay for Inhibitors of PDE-IV (AID 607; active = well fitted activation curve with a large enough effect in the main read-out, with a control signal flat, not every such curve was filed as active; note: % of control where 0% means no effect). The method, boiled down:
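HEK293 ACTOne cells with CNG channel (1000/well), endogenous PDE4; membrane potential dye, compounds up to 22.9 uM final. Fluorescence Ex 535/Em 590; RO 20-1724 (100 uM final) as reference.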
(In qHTS, concentration-response curves come from the screen itself.)

Assay [8] is described as follows: NFAT Signaling Pathway (AID 444; active = well fitted curve in either direction with a large enough effect, not every such curve was filed as active;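 note: carbachol stimulus at about its EC50 of 1 µM final; % is set by controls: 0 for no effect and ±100 for the full control effect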). The conditions noted are these: Jurkat NFAT-bla M1, carbachol, beta-lactamase ratio, 5 h; at 7.69 µM (top of the series) unless noted. The method, boiled down: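 Jurkat cells carrying an NFAT-driven β-lactamase reporter and co-transfected muscarinic M1 receptor were treated with compound plus carbachol (1 uM final, an EC50 level) for 5 h at 37 °C. CCF4 loading followed for 1 h at RT; 460/530 nm ratio gave %activity.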

Assay [9] deals with Guanine nucleotide-binding protein G(i) subunit alpha-1 (Homo sapiens) (UniProt P63096). Put plainly: qHTS Assay for Inhibitors of RGS12 GoLoco Motif Activity (Green Fluorophore) (AID 879).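 Note: 0% = labeled peptide with Gαi1 and full inhibition = labeled peptide alone without protein; negative values mean loss of peptide binding seen as reduced polarization.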 In outline: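 Fluorescence polarization assay: 50 nM Gαi1 with 10 nM FITC-labeled RGS12 GoLoco peptide in 10 mM Tris pH 7.5, 150 mM NaCl, 0.1 mM GDP, 0.05% NP40, 10 min at room temperature with compound.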
Chain of Guanine nucleotide-binding protein G(i) subunit alpha-1 (Homo sapiens) (P63096 whole entry, looked up): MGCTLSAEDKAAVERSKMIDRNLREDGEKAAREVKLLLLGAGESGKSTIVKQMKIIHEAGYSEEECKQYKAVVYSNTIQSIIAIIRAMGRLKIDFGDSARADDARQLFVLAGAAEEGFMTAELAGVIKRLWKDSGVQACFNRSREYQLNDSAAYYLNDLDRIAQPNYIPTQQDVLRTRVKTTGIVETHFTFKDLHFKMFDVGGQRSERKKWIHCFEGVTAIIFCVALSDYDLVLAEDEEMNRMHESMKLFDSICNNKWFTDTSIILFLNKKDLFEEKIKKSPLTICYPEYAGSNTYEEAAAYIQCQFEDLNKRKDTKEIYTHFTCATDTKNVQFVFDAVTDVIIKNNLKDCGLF

Assay [10] can be described thus: qHTS Assay for Identification of Small Molecule Agonists for Thrombopoietin (TPO) Signaling Pathway (AID 917). Note: % is set by controls: 0 for no effect and ±100 for the full control effect. In outline:
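Reporter: GpIIb promoter–luciferase in murine Ba/F3 expressing human TPO receptor. Pre-starved of IL-3 overnight; compounds with 26 pM TPO, 24 hrs, 37 C/5% CO2; luminescence read.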

The target of assay [11] is Muscarinic acetylcholine receptor M1 (Rattus norvegicus) (UniProt P08482). The assay can be described thus: qHTS Assay for Antagonists of Acetylcholine Muscarinic M1 Receptor: Measurement of IP-One Response (AID 944). Note: nearly all actives have a fitted effect of over 75% in size. Note: potency is the fitted concentration of half-maximal effect. The method, boiled down:
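Steps: plate transfected CHO-M1 cells overnight; add test compound, 10 min; add carbachol (200 nM, EC80) in stimulation buffer with LiCl; incubate 30 min; add labelled IP1 tracer and anti-IP1 antibody in lysis buffer; read HTRF after 10 min.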

The target of assay [12] is Pyruvate kinase (Leishmania mexicana) (UniProt Q27686). Put plainly: qHTS Validation Assay for Inhibitors of Leishmania Mexicana Pyruvate Kinase (AID 945).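 Note: 0% = DMSO only neutral control wells.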 The method, boiled down:
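Read-out: luminescence from PKLight stop/detection reagent, data normalized to DMSO. Reaction: 0.2 nM E451W LmPYK, 0.5 mM PEP, 0.1 mM ADP, pH 7.2, 1 h room temperature.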

The target in assay [13] is Pyruvate kinase PKM (Homo sapiens) (UniProt P14618). Put plainly: qHTS Assay for Activators of Human Muscle Pyruvate Kinase (AID 954; active = well fitted curve in the direction sought with a large enough effect, not every such curve was filed as active;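 note: 0% = uninhibited enzyme and -100% = no enzyme or full thiadiazolimine inhibition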). The method, boiled down:
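Purified human PKM2 (0.1 nM) with 0.5 mM PEP (Km) and 0.1 mM ADP in 50 mM imidazole pH 7.2, KCl, MgCl2, 1 h at room temperature; ATP formed read by coupled luciferase luminescence. Normalized to no-enzyme/110 uM thiadiazolimine inhibition; 0.3 nM enzyme column for activation.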

Assay [14] has as its target Alpha-galactosidase A (Homo sapiens) (UniProt P06280). The assay can be described thus: Counterscreen for Glucocerebrosidase Inhibitors: qHTS Assay for Human alpha-Galactosidase at pH 4.5 (AID 992). Note: 0% is about no effect. In outline: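 Human enzyme (2 nM) with 80 uM 4-methylumbelliferyl alpha-D-galactopyranoside in 50 mM citric acid, 0.005% Tween-20, pH 4.5, 20 min at room temperature. Compounds 0.7 nM–77 uM; fluorescence Ex 365/Em 440 after pH 10 stop; AC50 from Hill fits.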
In general terms: The purpose of a counterscreen is to sort out artefacts and off-target activity.

Assay [15] addresses alpha-glucosidase (Oryza sativa, rice) (UniProt Q653V4). The assay can be described thus: Counterscreen for Glucocerebrosidase Inhibitors: qHTS Assay for Rice alpha-Glucosidase at pH 5.0 (AID 997).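 Note: 0% = full activity with enzyme and -100% = basal without enzyme.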 The method, boiled down: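 Rice alpha-glucosidase (4 nM final) with 400 uM 4-methylumbelliferyl-alpha-D-glucopyranoside in citrate buffer pH 5.0, 20 min at room temperature, stopped at pH 10; fluorescence 365/440 nm, compounds 0.7 nM–77 uM, AC50 from Hill fits.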

Assay [16] addresses Cytochrome P450 3A4 (Homo sapiens) (UniProt P08684). Put plainly: qHTS Assay for Activators of Cytochrome P450 3A4 (AID 885). Note: nearly all actives have a fitted effect of over 65% in size. Note: potency is the fitted concentration of half-maximal effect. In outline:
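Human CYP3A4 (20 nM) with Luciferin-PPXE at 25 uM (its KM) in 200 mM KPO4; 10 min compound preincubation, then NADPH regeneration and 60 min reaction at RT. Luciferin read by luminescence; normalized to 57 uM ketoconazole full inhibition.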

The target of assay [17] is Cytochrome P450 2C9 (Homo sapiens) (UniProt P11712). Put plainly: qHTS Assay for Inhibitors and Substrates of Cytochrome P450 2C9 (AID 883). Note: % is set by controls: 0 for no effect and ±100 for the full control effect; nearly all actives have a fitted effect of over 60% in size. The method, boiled down:
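CYP2C9 deoxyluciferin hydroxylation, 37C, 60 min with NADPH regeneration; 10nM enzyme, 100uM Luciferin-H (KM). Glo detection reagent stopped reaction; luminescence normalized to sulphaphenazole (57uM) full inhibition.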

The nature of assay [18]: qHTS Assay for Identification of Small Molecule Antagonists for NFkB Signaling Pathway (AID 895; active = well fitted inhibition curve with a large enough effect in the signal ratio, with a control signal flat, not every such curve was filed as active; the % refers to the signal ratio; note: % is set by controls: 0 for no effect and ±100 for the full control effect). The method, boiled down:
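NFkB-bla ME-180 cervical carcinoma cells with beta-lactamase reporter under NFkB response element; compounds added, then TNF alpha at 10 pM final (EC50), 5 h at 37 C. LiveBLAzer substrate 2 h, room temperature; emission 460/530 nm at 405 nm excitation.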

In assay [19] the target is Cytochrome P450 2C19 (Homo sapiens) (UniProt P33261). Put plainly: qHTS Assay for Inhibitors and Substrates of Cytochrome P450 2C19 (AID 899). Note: % is set by controls: 0 for no effect and ±100 for the full control effect; nearly all actives have a fitted effect of over 60% in size. In outline: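 In 50mM KPO4, the reaction held 5nM enzyme and KM-level (10uM) Luciferin-H EGE; it ran 60 min at 37C after NADPH regeneration and a 10 min compound preincubation. Luminescence values were scaled to 57uM ketoconazole as complete inhibition.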

Chain of Alpha-galactosidase A (Homo sapiens) (P06280 whole entry, looked up): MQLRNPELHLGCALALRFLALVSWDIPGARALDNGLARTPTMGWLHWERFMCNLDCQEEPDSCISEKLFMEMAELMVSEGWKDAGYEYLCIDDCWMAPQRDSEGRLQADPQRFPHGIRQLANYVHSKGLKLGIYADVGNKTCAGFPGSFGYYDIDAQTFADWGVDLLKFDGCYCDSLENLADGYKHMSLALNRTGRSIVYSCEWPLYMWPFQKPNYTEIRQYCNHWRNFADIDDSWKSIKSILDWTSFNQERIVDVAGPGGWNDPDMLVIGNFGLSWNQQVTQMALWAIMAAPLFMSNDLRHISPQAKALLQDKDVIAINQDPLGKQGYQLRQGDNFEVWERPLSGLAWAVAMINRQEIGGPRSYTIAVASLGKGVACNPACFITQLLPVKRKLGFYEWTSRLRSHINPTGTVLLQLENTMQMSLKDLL
Chain of Muscarinic acetylcholine receptor M1 (Rattus norvegicus) (P08482 whole entry, looked up): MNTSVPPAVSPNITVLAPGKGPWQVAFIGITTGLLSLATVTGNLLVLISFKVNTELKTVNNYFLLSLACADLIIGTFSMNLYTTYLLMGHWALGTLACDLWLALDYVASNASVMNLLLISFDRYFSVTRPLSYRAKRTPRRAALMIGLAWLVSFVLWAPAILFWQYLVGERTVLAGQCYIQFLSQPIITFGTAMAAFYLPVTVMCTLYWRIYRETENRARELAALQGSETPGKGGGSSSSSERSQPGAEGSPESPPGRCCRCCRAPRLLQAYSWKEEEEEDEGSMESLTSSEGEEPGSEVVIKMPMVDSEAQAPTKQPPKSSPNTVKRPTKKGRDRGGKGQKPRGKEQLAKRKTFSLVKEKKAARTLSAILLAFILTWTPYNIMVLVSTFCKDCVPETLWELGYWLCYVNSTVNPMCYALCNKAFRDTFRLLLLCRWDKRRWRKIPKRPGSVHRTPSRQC
Chain of 3',5'-cyclic-AMP phosphodiesterase 4B (Homo sapiens) (Q07343 whole entry, looked up): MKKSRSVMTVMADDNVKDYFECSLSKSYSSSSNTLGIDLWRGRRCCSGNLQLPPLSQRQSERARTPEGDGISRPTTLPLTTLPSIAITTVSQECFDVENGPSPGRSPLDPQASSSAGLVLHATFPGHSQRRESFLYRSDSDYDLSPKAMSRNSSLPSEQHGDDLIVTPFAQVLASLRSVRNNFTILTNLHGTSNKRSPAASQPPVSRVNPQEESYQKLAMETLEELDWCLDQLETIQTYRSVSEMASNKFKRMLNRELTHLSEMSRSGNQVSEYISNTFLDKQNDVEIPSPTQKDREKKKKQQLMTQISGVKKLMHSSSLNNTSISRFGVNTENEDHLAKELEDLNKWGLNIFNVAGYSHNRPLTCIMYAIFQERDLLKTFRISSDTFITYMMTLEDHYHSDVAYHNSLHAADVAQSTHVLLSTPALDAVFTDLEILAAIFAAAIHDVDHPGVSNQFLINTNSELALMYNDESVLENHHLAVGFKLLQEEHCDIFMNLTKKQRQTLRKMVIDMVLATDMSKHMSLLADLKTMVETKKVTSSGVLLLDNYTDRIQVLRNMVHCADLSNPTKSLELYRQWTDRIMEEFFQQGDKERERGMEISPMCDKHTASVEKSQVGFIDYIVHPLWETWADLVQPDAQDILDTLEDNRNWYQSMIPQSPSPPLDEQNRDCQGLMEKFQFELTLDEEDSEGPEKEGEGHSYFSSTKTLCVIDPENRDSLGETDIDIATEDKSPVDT
Chain of Cytochrome P450 1A2 (Homo sapiens) (P05177 whole entry, looked up): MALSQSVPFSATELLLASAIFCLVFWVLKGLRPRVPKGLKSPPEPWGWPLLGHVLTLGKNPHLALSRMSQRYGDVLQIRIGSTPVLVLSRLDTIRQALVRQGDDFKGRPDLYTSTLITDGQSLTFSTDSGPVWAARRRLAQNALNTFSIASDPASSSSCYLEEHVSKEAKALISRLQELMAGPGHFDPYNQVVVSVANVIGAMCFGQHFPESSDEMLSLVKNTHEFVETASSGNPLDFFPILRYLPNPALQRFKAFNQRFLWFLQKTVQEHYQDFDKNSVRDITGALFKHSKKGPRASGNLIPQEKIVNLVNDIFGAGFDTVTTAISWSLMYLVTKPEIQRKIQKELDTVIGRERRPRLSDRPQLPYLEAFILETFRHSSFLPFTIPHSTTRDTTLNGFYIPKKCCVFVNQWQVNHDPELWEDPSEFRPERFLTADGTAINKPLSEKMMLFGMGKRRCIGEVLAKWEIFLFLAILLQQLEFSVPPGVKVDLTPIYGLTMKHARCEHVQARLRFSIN
Chain of Pyruvate kinase (Leishmania mexicana) (Q27686 2-499 E452W): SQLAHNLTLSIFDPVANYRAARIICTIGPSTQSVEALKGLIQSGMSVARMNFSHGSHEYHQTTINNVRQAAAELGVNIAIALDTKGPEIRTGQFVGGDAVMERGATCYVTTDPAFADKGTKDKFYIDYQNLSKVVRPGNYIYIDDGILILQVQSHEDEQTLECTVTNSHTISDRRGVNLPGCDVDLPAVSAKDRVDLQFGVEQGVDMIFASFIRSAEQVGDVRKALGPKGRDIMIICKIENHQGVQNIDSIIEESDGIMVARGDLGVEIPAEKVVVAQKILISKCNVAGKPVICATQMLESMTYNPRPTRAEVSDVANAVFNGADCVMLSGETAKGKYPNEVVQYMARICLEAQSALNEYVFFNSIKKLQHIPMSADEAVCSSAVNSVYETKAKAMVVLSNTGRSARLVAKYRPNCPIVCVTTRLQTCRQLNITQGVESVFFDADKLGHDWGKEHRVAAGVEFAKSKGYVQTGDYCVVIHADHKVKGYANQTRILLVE
Chain of Pyruvate kinase PKM (Homo sapiens) (P14618 whole entry, looked up): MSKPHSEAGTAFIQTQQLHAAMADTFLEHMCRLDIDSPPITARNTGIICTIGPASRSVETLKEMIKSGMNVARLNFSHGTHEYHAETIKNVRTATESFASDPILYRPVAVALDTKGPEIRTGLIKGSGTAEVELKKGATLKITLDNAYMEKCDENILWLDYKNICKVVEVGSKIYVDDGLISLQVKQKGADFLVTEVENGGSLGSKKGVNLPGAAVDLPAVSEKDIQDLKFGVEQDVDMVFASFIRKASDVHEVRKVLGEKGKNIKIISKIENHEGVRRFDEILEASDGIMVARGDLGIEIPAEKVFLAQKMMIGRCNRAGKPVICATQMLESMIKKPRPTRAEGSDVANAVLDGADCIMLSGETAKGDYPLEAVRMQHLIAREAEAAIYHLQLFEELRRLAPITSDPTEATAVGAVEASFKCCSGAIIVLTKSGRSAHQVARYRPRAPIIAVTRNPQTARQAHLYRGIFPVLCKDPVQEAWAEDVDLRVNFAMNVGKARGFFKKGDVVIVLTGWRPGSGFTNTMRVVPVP
Chain of Cytochrome P450 3A4 (Homo sapiens) (P08684 whole entry, looked up): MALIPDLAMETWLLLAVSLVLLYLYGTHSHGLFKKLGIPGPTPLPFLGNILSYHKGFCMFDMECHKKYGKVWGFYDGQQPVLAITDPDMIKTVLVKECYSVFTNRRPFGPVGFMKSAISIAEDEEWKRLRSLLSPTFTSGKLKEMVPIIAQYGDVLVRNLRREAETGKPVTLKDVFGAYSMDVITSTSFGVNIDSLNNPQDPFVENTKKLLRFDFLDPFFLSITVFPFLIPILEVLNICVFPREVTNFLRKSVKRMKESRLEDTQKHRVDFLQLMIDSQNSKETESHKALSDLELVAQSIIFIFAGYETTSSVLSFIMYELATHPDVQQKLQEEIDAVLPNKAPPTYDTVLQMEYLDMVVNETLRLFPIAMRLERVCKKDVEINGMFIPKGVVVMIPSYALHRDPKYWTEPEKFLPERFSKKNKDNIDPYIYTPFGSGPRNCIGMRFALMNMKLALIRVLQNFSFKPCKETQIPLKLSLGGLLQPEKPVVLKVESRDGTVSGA

On to `O=C(Nc1ccc2c(c1)Cc1ccccc1-2)[C@@H]1[C@H](C(=O)O)[C@]2(Cl)C(Cl)=C(Cl)[C@@]1(Cl)C2(Cl)Cl`, for which the activity change, negative = inhibition in assay [1] is 9.85%. For the same compound, the Potency in assay [2] is 3.16 µM (active); in assay [4] it was > 46 µM; in [5], > 9.22 µM. Besides, the activity, negative = inhibition in assay [3] was 4.65%. Besides, the Potency entry in assay [6] and in assay [7] was “inactive” each time.
As to `COc1ccccc1OC[C@H](O)CN1CCN(CC(=O)Nc2c(C)cccc2C)CC1`, the activity change, negative = inhibition in assay [1] was -8.83% [at 38 µM]; in assay [8] it was 12.3% [at 38 µM]. For the same compound, the Potency in [4] and in assay [5] was > 46 µM each time. Moreover, the Potency entry in assay [6], in assay [7], in assay [11] and in assay [15] was “inactive” in each case. Moreover, the outcome in assay [9], in assay [10], in assay [12], in assay [13] and in [14] was inactive.
Turning to `C[C@@H](CN1CCC(Cc2ccccc2)CC1)[C@H](O)c1ccc(O)cc1`, the activity change, negative = inhibition in assay [1] was 7.29% [at 38 µM]. Besides, the Potency in assay [2] was 12.6 µM (active); in assay [4] it was > 46 µM; in [5] it was > 46 µM; in assay [16], 10 µM (active); in assay [11] it was 7.08 µM (active). Besides, the activity, negative = inhibition in assay [3] was -25.3% [at 38 µM]. The Potency entry in assay [6], in assay [7] and in assay [15] was “inactive” throughout. The call in assay [9], in assay [10], in assay [12], in assay [13] and in [14] was inactive.
Turning to `C[C@@H](COc1ccc(/C=C\c2ccccc2)cc1)[N+](C)(C)C`, the activity change, negative = inhibition in [1] was -11.9% [at 38 µM]. Also, the Potency entry in assay [2], in [6], in assay [7], in [17], in assay [16] and in assay [18] was “inactive” throughout. In addition, the Potency result in assay [19] and in assay [15] was “inactive” in each case. The activity, negative = inhibition in assay [3] was -2.8% [at 38 µM]. The Potency in assay [4] is > 46 µM; in assay [5], > 46 µM; in [11] it was 7.08 µM (active). The call in assay [9], in assay [10], in assay [12], in assay [13] and in assay [14] was inactive.

The record behind these values is PubChem BioAssay (NCATS).
